From the supplement of paper PMC6555819

These sequences were tested on PPARg:RXRa (NR concentration 180 nM, RXRa partner concentration 90 nM) (assay: PBM binding z-score (relative to random genomic background probes); higher = stronger binding; sequences stand for … in GC…GCGATTGACAGCGTAGAATGAAGG).
How it was run: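 Custom Agilent 4×180K protein-binding microarrays carried double-stranded probes. Their 34-nt variable regions held direct-repeat seeds, single-nucleotide variants, half-site ablations and random human genomic background sequences. Arrays were incubated 1 h with ligand-free nuclear receptor dimers in PBS pH 7.4, 2% milk, 0.02% Triton X-100, 1 mM DTT, 0.2 mg/mL BSA and 0.4 mg/ml salmon testes DNA. Antibodies against each partner (one per run) detected binding, and scanned fluorescence was regression-normalized. Binding z-scores use random background probes as reference.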

Sequence	PBM binding z-score
CCTAGTTGGTCAAAGTCACACACGCTATAGGTAC	1.35
TCTTGTAGATCAAGCACGTTAAGAAAGCCTGAGT	-0.254
TTACCAAGGTGAGAGGTCGTTGATGCACGCCTTG	6.22
TCTTGTAGATCAAAGGCTAAGAAAGCCGAAGCCT	3.24
TAGCCTAGGTCAGAACGGGCCAGTATACGCTATA	0.763
ATCGAAAGGTCGAAGGCGAGTATACCCACCCGAA	2.33
CCTAGCAAGCCAATCTGGGTCACTCAAGGCTTGA	1.85
CCGAGTTGGTCAGGAGGTCACACACCGGATATGA	2.62
AGAGACAGGTGAGTGAAGGTAACTCAGCTGGACG	0.497
GCTCGGCGGACAAGGTCAGAGCTTTGTCCGTAGA	-0.519
ACTAGCAGGCCAAGTTTGGGCCACTCAAACAAAG	-0.254
ACTAGCAGGCCAAGTTTGGGTCACTCAGACAAAG	0.233
CCTTACGGGTCACTCCAGGGTATAGCATCGGAGT	3.23
GGAACGAGGGCAATTTGATAGCAGAGTTTGATGG	1.04
CGTCCAAGGTCATAGGAGGTCAGTTAAGACAGAT	5.84
CGTCCAAGGTGAGCAGGTCAGTGAAAGCGACGTG	0.537
GCTAGTTGGTCAGTAAAAGGTCACACATCGGTCG	2.71
